Data on six compounds can be found in PubChem BioAssay (NCATS).

In test [1] the target is Glucocorticoid receptor (Homo sapiens) (UniProt P04150). Nature of the test: qHTS assay for small molecule agonists of glucocorticoid receptor signaling (AID 588532; active means well fitted curve in the direction sought with a large enough effect in the signal ratio, with a control signal flat; the % refers to the signal ratio;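 further: 100% = dexamethasone at 0.1 µM and 0% = DMSO only wells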). Particulars: HeLa MMTV-bla, beta-lactamase ratio, agonist, 18 h; activation: stronger effect = higher value, percent of dexamethasone control, DMSO zero. A digest of the protocol:
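HeLa GRE-bla reporter cells; 18 h compound exposure at 37 C; 2 h CCF4 loading at room temperature; fluorescence at 460 and 530 nm; EC50 by Hill equation.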

The target in test [2] is Peroxisome proliferator-activated receptor delta (Homo sapiens) (UniProt Q03181). Nature of the test: qHTS assay for small molecule agonists of peroxisome proliferator-activated receptor delta signaling (AID 588534; calls by dose curve;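 further: 0% = DMSO basal wells and 100% = positive control agonist at 10 µM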). A digest of the protocol: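 Reporter cells were plated and held 5 hrs at 37 C before compounds were added. After 18 hrs at 37 C, CCF4 dye was loaded for 2 hrs at RT and fluorescence measured.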
(In general: In qHTS, concentration-response curves come from the screen itself.)

The target in test [3] is Peroxisome proliferator-activated receptor gamma (Homo sapiens) (UniProt P37231). Nature of the test: qHTS assay for small molecule agonists of peroxisome proliferator-activated receptor gamma signaling (AID 588536; active means well fitted curve in the direction sought with a large enough effect in the signal ratio, with a control signal flat, not every such curve was filed as active; the % refers to the signal ratio;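 further: 0% = DMSO basal wells and 100% = rosiglitazone at 2 µM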). A digest of the protocol:
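GeneBLAzer PPAR-gamma-UAS-bla HEK293 cells in 1% charcoal/dextran-treated FBS medium were treated 16 h at 37 C with compounds. Beta-lactamase activity was read by CCF4 ratio (460/530 nm). Response was normalized to 2 uM rosiglitazone (100%) and DMSO, then Hill-fitted for EC50 and efficacy.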

Test [4] has the same target. Nature of the test: qHTS assay for small molecule antagonists of peroxisome proliferator-activated receptor gamma signaling (AID 588537; active means well fitted inhibition curve with a large enough effect in the signal ratio, with a control signal flat, not every such curve was filed as active; the % refers to the signal ratio;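 further: reporter cells co-stimulated with 50 nM rosiglitazone agonist during compound treatment; % of control where 0% means no effect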). A digest of the protocol: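 Step one: plate 3000 HEK293 UAS-bla cells per well in medium with 1% stripped serum and hold 6-6.5 h at 37 C. Step two: add compound and 50 nM agonist for 16 h. Step three: CCF4 loading, fluorescence read.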

Test [5] addresses Vitamin D3 receptor (Homo sapiens) (UniProt P11473). Nature of the test: qHTS assay for small molecule antagonists of vitamin D receptor signaling (AID 588541; calls by dose curve;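 further: receptor activated by calcitriol during compound treatment; series mostly up to about 77 µM; on the % scale 0 is the no-effect control and ±100 the full control effect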). A digest of the protocol:
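VDR-UAS-bla HEK293T cells in 2% charcoal-stripped FBS were stimulated with 1-alpha,25-dihydroxyvitamin D3 (3 nM final) plus compound for 16 h at 37 C. The beta-lactamase CCF4 readout was normalized to 50 nM agonist and DMSO, and Hill fits gave IC50.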

Test [6] has the same target. Nature of the test: qHTS assay for small molecule agonists of vitamin D receptor signaling (AID 588543; calls by dose curve;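 further: 0% = DMSO basal and 100% = reference agonist control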). A digest of the protocol: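 β-lactamase reporter, VDR-UAS-bla HEK293T, agonist mode. Cells plated 5 h at 37 °C, compound titration 16 h at 37 °C, CCF4 dye 2 h RT, ratio 460/530 nm. Hill fit → EC50, efficacy vs 50 nM 1α,25-(OH)2D3.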
For test [7], the target named is Retinoic acid receptor RXR-alpha (Homo sapiens) (UniProt P19793). Nature of the test: qHTS assay for small molecule agonists of retinoid X receptor alpha signaling (AID 588544; calls by dose curve; further: potency means the concentration at half of the fitted maximal effect;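 on activation: 0% = DMSO basal wells and 100% = reference agonist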).
In test [8] the target is Thyroid hormone receptor beta (Homo sapiens) (UniProt P10828). Nature of the test: qHTS assay for small molecule agonists of thyroid hormone receptor beta signaling (AID 588545; calls by dose curve;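 further: 0% = DMSO only and 100% = 10 nM T3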). A digest of the protocol: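 Compounds were tested as agonists in TR-UAS-bla-GripTite HEK 293 cells. After 18 hrs at 37 C, CCF4 substrate was added and fluorescence read after 2 hrs at room temperature.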

A short description of test [9]: qHTS assay for small molecule antagonists of retinoid X receptor alpha signaling (AID 588546; active means well fitted inhibition curve with a large enough effect in the signal ratio, with a control signal flat, not every such curve was filed as active; the % refers to the signal ratio;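 further: cells stimulated with 9-cis-retinoic acid as agonist; on the % scale 0 is the no-effect control and ±100 the full control effect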). The settings on record: HEK293T RXRa-UAS-bla, beta-lactamase ratio, antagonist mode; measured here: W530 green channel, cytotoxicity proxy. A digest of the protocol:
(§1)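 Beta-lactamase reporter inhibition, read as CCF4 fluorescence ratio (ex 405, em 460/530 nm) after 2 h at RT. HEK293T UAS-bla cells, 2500/well, were stimulated with 9-cis-RA at 500 or 100 nM final alongside test compound for 18 h at 37 C.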

Test [10] addresses Retinoic acid receptor RXR-alpha (Homo sapiens) (UniProt P19793). The description is as above. The settings on record: HEK293T RXRa-UAS-bla, beta-lactamase ratio, antagonist mode. A digest of the protocol: as §1
The target in test [11] is Thyroid hormone receptor beta (Homo sapiens) (UniProt P10828). Nature of the test: qHTS assay for small molecule antagonists of thyroid hormone receptor beta signaling (AID 588547; active means well fitted inhibition curve with a large enough effect in the signal ratio, with a control signal flat, not every such curve was filed as active; the % refers to the signal ratio;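 further: cells stimulated with 0.4 nM T3 agonist during compound exposure; series mostly up to about 77 µM; on the % scale 0 is the no-effect control and ±100 the full control effect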). Particulars: TR-UAS-bla HEK293, beta-lactamase ratio, antagonist mode, 18 h. A digest of the protocol:
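TR-UAS-bla GripTite HEK293 cells in 2% charcoal/dextran FBS medium; compounds 0.59 nM to 92 uM with T3 at 0.4nM final, 18 h at 37 C. Beta-lactamase read by CCF4 fluorescence (460/530 nm); Hill fits gave IC50 and efficacy.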

Test [12] in a line: qHTS assay for small molecule activators of the p53 signaling pathway (AID 651743; active means well fitted activation curve with a large enough effect in the signal ratio, not every such curve was filed as active; the % refers to the signal ratio; further: series mostly up to about 92 µM; % of control where 0% means no effect). Particulars: HCT-116 p53RE-bla, beta-lactamase FRET ratio, 16 h; activation: stronger effect = higher value. A digest of the protocol: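 HCT-116 p53RE-bla, 4,000 cells/well; 5 h settle; cpd/DMSO 16 h, 37 C; LiveBLAzer B/G 2 h RT; fluorescence intensity.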
Test [13] in a line: qHTS assay for environmental chemicals that activate the Aryl hydrocarbon Receptor (AhR) signaling pathway (AID 651777). Further: % of control where 0% means no effect; nearly all actives have a fitted effect of over 15% in size. Particulars: 1A2-DRE human hepatoma cells, luciferase, 24 h; activation: stronger effect = higher value. A digest of the protocol: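 Induction of CYP1A2 transcription through AhR is detected by luciferase in 1A2-DRE hepatoma cells. Compounds or DMSO act for 24 hr at 37 C before a 30 min One-Glo step at room temperature.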

Test [14] has as its target Peroxisome proliferator-activated receptor alpha (Homo sapiens) (UniProt Q07869). Nature of the test: qHTS assay for small molecule agonists of the peroxisome proliferator-activated receptor alpha (PPARalpha) signaling pathway (AID 651778). Further: potency means the concentration at half of the fitted maximal effect. On max response: % of control where 0% means no effect. Particulars: PathHunter PPARalpha complementation, chemiluminescence, 6 h; max response: stronger effect = higher value. A digest of the protocol:
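Enzyme-fragment complementation assay in which ligand-bound PPARalpha translocates and forms an active enzyme that generates chemiluminescence. Cells were plated overnight, exposed to compound for 6 hr at 37 C, and then given detection reagent for 60 min at room temperature.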

Test [15] in a line: qHTS assay for small molecule agonists of the antioxidant response element (ARE) signaling pathway measured by Nrf2-dependant transcriptional activity (AID 720636; active means well fitted curve in the direction sought with a large enough effect in the repeat runs; an effect the other way counts as inactive or inconclusive;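 further: HepG2 cells with an ARE-driven luciferase reporter; % of control where 0% means no effect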). A digest of the protocol: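 We exposed ARE-luc HepG2 cells, seeded in assay medium with 1% dialyzed FBS and allowed 6 hr to adhere, to test compounds overnight (16 hr, 37 C) before measuring luciferase with ONE-Glo.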

Test [16] can be described thus: qHTS assay for small molecule agonists of the antioxidant response element (ARE) signaling pathway measured by Nrf2-dependant transcriptional activity - cell viability counter screen (AID 720653; active means well fitted curve in the direction sought with a large enough effect in the repeat runs; an effect the other way counts as inactive or inconclusive; further: on the % scale 0 is the no-effect control and ±100 the full control effect). The settings on record: ARE-bla HepG2 viability, CellTiter-Glo ATP luminescence, 16 h; max response: stronger effect = lower value. A digest of the protocol:
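ARE-bla HepG2 cells treated with compounds for 16 h at 37C; this counter screen measures viability as intracellular ATP by CellTiter-Glo luminescence after 30 min at room temperature.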

The nature of test [17]: qHTS assay for cell viability of HEK293 cells (AID 743288). Further: on the % scale 0 is the no-effect control and ±100 the full control effect; nearly all actives have a fitted effect of over 50% in size. Particulars: ATP luminescence (CellTiter-Glo), 18 h; max response: stronger effect = lower value. A digest of the protocol: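 Environmental chemicals tested in qHTS format against parental HEK293 cells; 18 h treatment, 37 C; read-out ATP luminescence (CellTiter-Glo), 30 min RT development.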
A short description of test [18]: qHTS assay for cell viability of the p53RE-bla HCT-116 cell line (AID 743292). Further: on the % scale 0 is the no-effect control and ±100 the full control effect; nearly all actives have a fitted effect of over 55% in size. A digest of the protocol: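 In this qHTS counter-screen, metabolically competent p53RE-bla HCT-116 cells were counted via their ATP content. Compounds were applied for 16 h at 37 C and luciferase-coupled luminescence was measured.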
The target of test [19] is Nuclear receptor subfamily 1 group I member 2 (Rattus norvegicus) (UniProt Q9R1A7). Nature of the test: qHTS assay for small molecule activators of the rat pregnane X receptor (rPXR) signaling pathway (AID 651751; call rule not given here; further: 0% is about no effect). Particulars: rPXR reporter cells, luciferase (One-Glo), 24 h.
A short description of test [20]: qHTS assay for small molecule antagonists of peroxisome proliferator-activated receptor delta signaling (AID 588535).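 Further: cells co-treated with a PPAR-delta agonist as stimulator during compound exposure.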 The settings on record: HEK293T PPARd-UAS-bla, beta-lactamase FRET ratio, 18 h; 460 nm channel. A digest of the protocol: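 Cells were seeded at 4000 per well in assay medium containing 2% charcoal/dextran FBS and held 5 hrs at 37 C. Compounds were then added for 18 hrs. CCF4 substrate was applied for 2 hrs at room temperature before fluorescence reading.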

Results filed as inconclusive are left out. The source made the active and inactive calls. Unless noted, the call rests on the fitted dose curve; in most records, active means well fitted curve in the direction sought with a large enough effect; inconclusive means small, poorly fitted or top-dose-only effect, or another doubt; inactive means no such curve, though single readings can be large; an effect the other way counts as inactive or inconclusive.

Sequence of Peroxisome proliferator-activated receptor delta (Homo sapiens) (Q03181 whole entry, looked up): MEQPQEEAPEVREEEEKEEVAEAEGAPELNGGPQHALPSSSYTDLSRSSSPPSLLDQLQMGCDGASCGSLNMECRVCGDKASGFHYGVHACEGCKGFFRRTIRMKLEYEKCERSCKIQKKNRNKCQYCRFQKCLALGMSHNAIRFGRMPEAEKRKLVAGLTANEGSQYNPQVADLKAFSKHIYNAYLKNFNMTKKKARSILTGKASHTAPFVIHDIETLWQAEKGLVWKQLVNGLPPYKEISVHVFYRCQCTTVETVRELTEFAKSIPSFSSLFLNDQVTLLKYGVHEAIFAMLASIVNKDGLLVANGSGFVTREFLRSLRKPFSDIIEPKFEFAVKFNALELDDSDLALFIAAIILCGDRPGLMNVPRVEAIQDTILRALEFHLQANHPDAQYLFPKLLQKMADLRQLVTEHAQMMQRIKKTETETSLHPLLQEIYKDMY
Sequence of Thyroid hormone receptor beta (Homo sapiens) (P10828 whole entry, looked up): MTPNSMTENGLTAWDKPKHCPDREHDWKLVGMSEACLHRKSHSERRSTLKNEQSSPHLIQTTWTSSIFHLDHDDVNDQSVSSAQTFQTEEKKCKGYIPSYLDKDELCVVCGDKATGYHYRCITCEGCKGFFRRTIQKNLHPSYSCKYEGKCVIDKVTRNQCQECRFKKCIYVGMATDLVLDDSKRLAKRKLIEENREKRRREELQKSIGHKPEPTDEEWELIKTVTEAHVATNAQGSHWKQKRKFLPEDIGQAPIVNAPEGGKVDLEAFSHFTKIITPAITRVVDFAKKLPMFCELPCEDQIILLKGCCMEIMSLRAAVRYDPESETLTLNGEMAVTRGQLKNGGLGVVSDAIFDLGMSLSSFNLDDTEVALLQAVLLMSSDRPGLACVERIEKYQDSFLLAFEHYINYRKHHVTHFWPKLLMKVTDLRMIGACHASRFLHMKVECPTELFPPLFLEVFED
Sequence of Peroxisome proliferator-activated receptor gamma (Homo sapiens) (P37231 whole entry, looked up): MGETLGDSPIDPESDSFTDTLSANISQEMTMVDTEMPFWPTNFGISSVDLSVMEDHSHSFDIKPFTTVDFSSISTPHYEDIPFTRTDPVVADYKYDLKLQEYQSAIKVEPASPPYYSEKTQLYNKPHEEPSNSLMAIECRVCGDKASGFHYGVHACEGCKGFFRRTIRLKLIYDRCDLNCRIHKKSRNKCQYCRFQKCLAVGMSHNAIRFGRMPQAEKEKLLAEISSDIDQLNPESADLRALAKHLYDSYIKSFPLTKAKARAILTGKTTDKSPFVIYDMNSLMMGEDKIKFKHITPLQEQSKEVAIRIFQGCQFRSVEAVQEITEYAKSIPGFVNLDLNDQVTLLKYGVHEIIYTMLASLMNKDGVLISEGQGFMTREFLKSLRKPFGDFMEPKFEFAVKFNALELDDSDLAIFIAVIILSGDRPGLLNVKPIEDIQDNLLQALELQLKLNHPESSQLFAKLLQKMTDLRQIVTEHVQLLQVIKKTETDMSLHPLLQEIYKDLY
Sequence of Vitamin D3 receptor (Homo sapiens) (P11473 whole entry, looked up): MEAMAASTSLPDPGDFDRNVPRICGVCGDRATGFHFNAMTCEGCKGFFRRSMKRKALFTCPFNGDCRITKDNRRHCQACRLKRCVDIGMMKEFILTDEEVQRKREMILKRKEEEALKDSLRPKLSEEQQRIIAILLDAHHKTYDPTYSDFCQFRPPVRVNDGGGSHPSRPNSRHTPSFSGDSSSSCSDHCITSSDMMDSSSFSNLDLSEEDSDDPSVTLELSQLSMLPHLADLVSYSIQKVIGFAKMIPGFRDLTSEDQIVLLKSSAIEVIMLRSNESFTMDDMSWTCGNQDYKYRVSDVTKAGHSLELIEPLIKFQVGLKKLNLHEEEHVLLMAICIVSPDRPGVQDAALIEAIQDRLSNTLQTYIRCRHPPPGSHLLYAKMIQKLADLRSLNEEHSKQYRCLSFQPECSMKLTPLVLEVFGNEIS
Sequence of Nuclear receptor subfamily 1 group I member 2 (Rattus norvegicus) (Q9R1A7 whole entry, looked up): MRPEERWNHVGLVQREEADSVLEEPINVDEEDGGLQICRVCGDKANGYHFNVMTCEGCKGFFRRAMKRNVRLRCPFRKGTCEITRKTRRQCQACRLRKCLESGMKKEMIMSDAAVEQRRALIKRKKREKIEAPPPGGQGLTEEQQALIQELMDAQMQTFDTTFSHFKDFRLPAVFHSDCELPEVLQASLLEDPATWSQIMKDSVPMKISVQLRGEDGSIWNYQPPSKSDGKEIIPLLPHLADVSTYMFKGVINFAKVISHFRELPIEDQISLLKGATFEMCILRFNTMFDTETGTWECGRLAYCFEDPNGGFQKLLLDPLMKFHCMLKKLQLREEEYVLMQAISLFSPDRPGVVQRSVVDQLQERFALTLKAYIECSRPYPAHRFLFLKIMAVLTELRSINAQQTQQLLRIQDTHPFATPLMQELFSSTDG
Sequence of Retinoic acid receptor RXR-alpha (Homo sapiens) (P19793 whole entry, looked up): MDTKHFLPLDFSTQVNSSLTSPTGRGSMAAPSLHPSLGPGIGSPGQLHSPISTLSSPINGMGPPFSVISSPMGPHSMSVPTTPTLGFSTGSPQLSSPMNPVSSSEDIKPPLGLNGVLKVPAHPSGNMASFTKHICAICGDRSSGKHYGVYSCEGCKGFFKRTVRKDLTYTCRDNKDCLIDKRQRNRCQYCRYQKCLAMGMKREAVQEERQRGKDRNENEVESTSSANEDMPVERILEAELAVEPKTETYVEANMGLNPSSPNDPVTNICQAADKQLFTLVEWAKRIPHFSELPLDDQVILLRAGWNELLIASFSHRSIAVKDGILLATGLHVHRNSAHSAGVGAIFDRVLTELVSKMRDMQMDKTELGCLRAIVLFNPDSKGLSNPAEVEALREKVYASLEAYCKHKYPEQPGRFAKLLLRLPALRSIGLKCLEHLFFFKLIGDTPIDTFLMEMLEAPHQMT
Sequence of Peroxisome proliferator-activated receptor alpha (Homo sapiens) (Q07869 whole entry, looked up, the tested form may be a part): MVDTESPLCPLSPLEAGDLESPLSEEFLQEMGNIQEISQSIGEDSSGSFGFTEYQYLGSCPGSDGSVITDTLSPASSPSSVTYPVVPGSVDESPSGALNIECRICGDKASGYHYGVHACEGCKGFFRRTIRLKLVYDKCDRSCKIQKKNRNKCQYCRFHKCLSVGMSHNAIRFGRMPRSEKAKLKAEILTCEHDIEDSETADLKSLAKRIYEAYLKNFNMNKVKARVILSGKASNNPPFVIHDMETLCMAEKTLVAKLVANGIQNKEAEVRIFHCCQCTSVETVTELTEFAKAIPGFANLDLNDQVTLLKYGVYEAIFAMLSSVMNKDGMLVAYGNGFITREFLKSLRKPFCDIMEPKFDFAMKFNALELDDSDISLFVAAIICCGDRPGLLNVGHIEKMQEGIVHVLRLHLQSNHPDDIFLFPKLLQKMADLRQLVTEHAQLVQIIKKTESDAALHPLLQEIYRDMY
Sequence of Glucocorticoid receptor (Homo sapiens) (P04150 whole entry, looked up): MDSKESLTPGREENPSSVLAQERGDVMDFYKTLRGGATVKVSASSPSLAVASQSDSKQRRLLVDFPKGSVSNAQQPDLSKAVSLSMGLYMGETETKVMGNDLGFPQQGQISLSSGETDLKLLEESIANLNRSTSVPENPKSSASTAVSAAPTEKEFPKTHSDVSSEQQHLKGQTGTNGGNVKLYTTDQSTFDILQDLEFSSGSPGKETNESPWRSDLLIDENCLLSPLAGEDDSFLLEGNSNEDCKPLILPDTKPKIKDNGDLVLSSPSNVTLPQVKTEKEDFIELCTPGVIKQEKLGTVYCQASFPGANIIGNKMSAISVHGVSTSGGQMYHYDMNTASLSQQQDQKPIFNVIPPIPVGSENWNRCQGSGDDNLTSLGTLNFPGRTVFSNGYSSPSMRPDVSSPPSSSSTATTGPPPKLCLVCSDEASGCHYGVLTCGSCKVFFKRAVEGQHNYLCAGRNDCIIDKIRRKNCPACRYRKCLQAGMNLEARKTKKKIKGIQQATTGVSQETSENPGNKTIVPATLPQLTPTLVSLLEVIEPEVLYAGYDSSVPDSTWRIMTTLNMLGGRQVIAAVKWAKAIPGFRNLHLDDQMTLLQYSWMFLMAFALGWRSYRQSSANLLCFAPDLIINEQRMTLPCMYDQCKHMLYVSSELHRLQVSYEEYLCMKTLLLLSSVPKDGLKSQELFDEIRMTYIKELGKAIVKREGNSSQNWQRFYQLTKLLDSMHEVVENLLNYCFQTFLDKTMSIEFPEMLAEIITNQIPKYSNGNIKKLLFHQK

Take `CC1(C)CC/C(=C\c2ccc(Cl)cc2)C1(O)Cn1cncn1` (centres undefined): the activation in [1] is -0.523% (inactive); in [12] it was -1.43% (inactive); in [13], 7.02% (inactive). In addition, the call in [2] and in [6] was inactive. For the same compound, the Potency entry in test [3], in test [4], in test [5], in [7], in [8] and in test [15] was “inactive” throughout. Besides, in test [18], the Potency entry is “inactive”. In addition, the max response in test [9] is 5.05%; in test [10] it was -37.6% (inactive); in test [14], 0.489% (inactive); in test [16] it was -5.93% (inactive); in [17], -11.5% (inactive); in test [19] it was 12.5% (inactive). Moreover, the activity change % (negative = inhibition) in test [11] was -0.512% (inactive).

For `CC(C)C1(C)N=C(c2nc3ccccc3cc2C(=O)O)NC1=O` (centres undefined), the activation in test [1] was 2.3% (inactive); in test [12] it was 1.69% (inactive); in test [13], -0.47% (inactive). In addition, the call in test [2] and in test [6] was inactive. In addition, the Potency result in [4], in [5], in test [7], in test [8], in [15] and in [18] was “inactive” each time. The max response is 6.33% in [9]; 4.25% (inactive) in test [10]; 0.197% (inactive) in test [14]; -2.59% (inactive) in [16]; -6.66% (inactive) in test [17]; -1.98% (inactive) in test [19]. The activity change % (negative = inhibition) in [11] is 9.94% (inactive).

For `CCCCCCCCCCCCCCC(Br)C(=O)O` (centres undefined), the activation is -1.04% (inactive) in test [1] and -0.608% (inactive) in test [13]. Also, the Potency entry in [4] and in test [5] was “inactive” each time. In addition, in test [6], the result was inactive. Besides, the Potency is 31.6 µM (active) in [7] and 14.1 µM (active) in test [14]. For the same compound, the max response is 6.53% in test [9]; -14.5% (inactive) in test [10]; 1.85% (inactive) in test [16]; 3.54% (inactive) in test [17]; -4.78% (inactive) in test [19].

Turning to `CCCCC(O)(Cn1cncn1)c1ccc(Cl)cc1Cl` (centres undefined), the max response in test [20] is -34%; in test [9], -3.36%; in test [10] it was -17.2% (inactive); in test [14] it was 9.57% (inactive); in test [16], -0.171% (inactive); in test [17] it was -16.7% (inactive). Further, in test [6], the compound was classed as inactive. Also, the activation in test [12] is -5.41% (inactive); in [13], 2.7% (inactive). Besides, the Potency result in test [15] and in test [18] was “inactive” in each case.

For `CNC(=O)O/N=C/C(C)(C)S(C)(=O)=O`, the values for the activation in [1], in test [12] and in test [13] were 9.32% (inactive), -2.46% (inactive) and -0.939% (inactive), respectively. The Potency result in test [3], in test [7], in test [8], in [15] and in test [18] was “inactive” each time. In addition, the max response in test [9] was -10.7%; in test [10], 0.762% (inactive); in test [14], -0.004% (inactive); in [16], 1.38% (inactive); in [17], 0.485% (inactive); in test [19], 1.26% (inactive).

In the case of `CS/C(C)=N/OC(=O)N(C)SN(C)C(=O)O/N=C(\C)SC`, the activation was 10.5% (inactive) in test [1], -1.16% (inactive) in test [12] and 3.44% (inactive) in test [13]. The result in test [2] was inactive. The max response in [20] is -23.5%; in [9] it was 3.2%; in [10], 15.5% (inactive); in test [16], 6.17% (inactive); in [17] it was -6.07% (inactive); in [19], -5.16% (inactive). Besides, the Potency entry in test [3], in test [8], in [15] and in test [18] was “inactive” each time. For the same compound, the activity change % (negative = inhibition) in test [11] was -7.26% (inactive).
